# Inconclusive results are not listed. Where a call stands in place of a potency, no number is given. Calls of active or inactive are those of the source. Calls come from the whole dose curve; as a rule, active = well fitted curve in the direction sought with a large enough effect; inconclusive = small, poorly fitted or top-dose-only effect, or another doubt; inactive = no such curve, though single readings can be large; an effect the other way counts as inactive or inconclusive.
# Assays:
# [1] = target: Protein phosphatase 1D (Homo sapiens) (UniProt O15297); experiment: RapidFire Mass Spectrometry qHTS Assay for Modulators of WT P53-Induced Phosphatase 1 (WIP1) (AID 1347424); conditions: WIP1 dephosphorylation of phosphopeptide, RapidFire MS; series mostly up to 63 µM;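 note: amount of dephosphorylated VEPPL-S-QETFS peptide product formed by WIP1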; note: potency is the fitted concentration of half-maximal effect
# Sequence of Protein phosphatase 1D (Homo sapiens) (O15297 whole entry, looked up): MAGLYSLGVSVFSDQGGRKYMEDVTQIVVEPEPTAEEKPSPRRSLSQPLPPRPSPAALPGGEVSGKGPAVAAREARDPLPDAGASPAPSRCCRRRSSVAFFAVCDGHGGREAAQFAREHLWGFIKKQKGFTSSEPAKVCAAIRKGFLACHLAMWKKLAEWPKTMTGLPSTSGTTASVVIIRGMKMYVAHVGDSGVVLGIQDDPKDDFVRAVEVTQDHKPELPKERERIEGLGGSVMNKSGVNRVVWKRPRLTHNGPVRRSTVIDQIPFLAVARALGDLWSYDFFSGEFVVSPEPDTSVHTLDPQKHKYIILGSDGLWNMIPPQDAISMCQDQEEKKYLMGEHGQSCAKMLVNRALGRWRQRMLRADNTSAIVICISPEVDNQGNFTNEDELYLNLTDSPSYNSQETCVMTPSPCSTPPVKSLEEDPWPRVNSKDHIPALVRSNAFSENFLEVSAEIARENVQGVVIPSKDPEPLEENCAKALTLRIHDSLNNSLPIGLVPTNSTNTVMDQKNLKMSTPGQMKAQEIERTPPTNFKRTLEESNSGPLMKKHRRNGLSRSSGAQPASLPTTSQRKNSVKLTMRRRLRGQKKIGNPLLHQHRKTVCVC
# In short: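 RapidFire mass spectrometry measured dephosphorylated peptide after 5 min room-temperature reaction of 2 uM VEPPL-pS-QETFS with 10 nM WIP1 (50 mM Tris-HCl pH 7.5, 30 mM MgCl2, 0.1 mM EGTA, BSA), following 1 hr compound preincubation; 1 uM isotope-labelled product standard.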
# [2] = target: Protein phosphatase 1D (Homo sapiens) (UniProt O15297); experiment: Rhodamine-PBP qHTS Assay for Modulators of WT P53-Induced Phosphatase 1 (WIP1) (AID 1347425); conditions: recombinant WIP1, Rhodamine-PBP phosphate fluorescence, real-time; series mostly up to 57.5 µM
# In short: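 The read-out is the change in Rhodamine-PBP fluorescence (f1 - f0, ex 525/em 598 nm) as Pi is released, read each minute for 11 min. Final reaction: 5 nM WIP1, 10 uM phosphopeptide VEPPL-pS-QETFS, 10 uM Rh-PBP, 50 mM Tris-HCl pH 7.5, 30 mM MgCl2. Compound was preincubated with enzyme for 1 hour at room temperature.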
# [3] = Validation qHTS assay for inhibitors of Activation Induced Cytidine Deaminase (AID): UDG Counterscreen signal (AID 1347427); conditions: biochemical UDG counterscreen, fluorescence signal; series mostly up to 115 µM
# In short: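 Fluorescence at 560 nm excitation, 665 nm emission reports UDG signal after 250 mM NaOH (2x) addition and 30 min. Enzymes (AID 1 uM, UDG 2 U/mL, at 4/3x) preincubated 10 min with compound, then 4 h with 4x 250 nM DJC20/DJC23 substrate at room temperature.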
# [4] = target: Single-stranded DNA cytosine deaminase (Homo sapiens) (UniProt Q9GZX7); experiment: Validation qHTS assay for inhibitors of Activation Induced Cytidine Deaminase (AID): AID signal (AID 1347429); conditions: Recombinant AID, FRET ssDNA deamination with UDG, fluorescence; series mostly up to 115 µM
# Sequence of Single-stranded DNA cytosine deaminase (Homo sapiens) (Q9GZX7 whole entry, looked up): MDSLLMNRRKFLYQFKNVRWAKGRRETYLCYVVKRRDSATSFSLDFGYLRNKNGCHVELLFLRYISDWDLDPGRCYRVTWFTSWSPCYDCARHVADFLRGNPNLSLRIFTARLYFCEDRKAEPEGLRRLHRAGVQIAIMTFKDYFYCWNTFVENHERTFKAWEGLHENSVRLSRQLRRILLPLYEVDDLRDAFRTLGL
# Excerpt: Assay Provider (PI) Patricia Gearhart Ph.D. National Institute on Aging National Institute of Health (NIH), Bethesda, MD Assay Provider (PI) Rahul Kohli Ph.D. Perelman School of Medicine University of Pennsylvania, Philadelphia, PA Activation-Induced Deaminase (AID) is a cytosine deaminase which converts cytosine into uracil within stretches of ssDNA. The presence of uracil in DNA initiates a cascade of mutagenic DNA repair to introduce point mutations and DNA double strand breaks. […] This screen has two signal output, Read 1 evaluates the AID inhibition response. The second readout (Read 2) evaluates UDG response and is uses as a counterscreen to exclude false positive inhibitors. […]
# PROTOCOL TABLE SEQUENCE No. (e.g., 1, 2, 3, etc.); […] […] 250 mM NaOH 7; Time; 15 sec; centrifuge at 1000 rpm 8; Time; 30 min; incubation at room temperature 9a; Detection; fluorescence (Read 1: AID); EnVision (PerkinElmer) plate reader, 540 excitation and 590 emission filters 9b; Detection; fluorescence (Read 2: UDG); EnVision (PerkinElmer) plate reader, 560 excitation and 665 emission filters NOTES (numbers refer to sequence above) 1a; Reagents were dispensed in a medium-binding black solid-bottom Greiner plates (789176F) using a BioRptr liquid dispenser. […] 8; Room temperature incubation 9a; Fluorescence signal (column label AID) was read using the EnVision plate reader. […]
# [5] = target: Calcium and integrin-binding protein 1 (Homo sapiens) (UniProt Q99828); experiment: Validation qHTS for Identification of Calcium Integrin Binding protein 1 (CIB1) Competitor (AID 1508618); conditions: CIB1-GST / FITC-alphaIIb peptide fluorescence polarization; series mostly up to 114 µM
# Sequence of Calcium and integrin-binding protein 1 (Homo sapiens) (Q99828 whole entry, looked up): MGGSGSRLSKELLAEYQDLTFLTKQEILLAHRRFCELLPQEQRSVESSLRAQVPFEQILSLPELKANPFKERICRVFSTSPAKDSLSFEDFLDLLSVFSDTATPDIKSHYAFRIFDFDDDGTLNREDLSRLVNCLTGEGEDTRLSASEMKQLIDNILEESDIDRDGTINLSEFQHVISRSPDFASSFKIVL
# In short: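 CIB1-GST (1 uM final) incubated 15 min at room temperature with compounds (up to 114 uM), then FITC-labelled alphaIIb peptide (100 nM) added. FP read (Ex 480/Em 540) after 15 min, pH 7.4 buffer containing 5 mM CaCl2.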
# [6] = Primary qHTS for small molecule stabilizers of the endoplasmic reticulum resident proteome: Secreted ER Calcium Modulated Protein (SERCaMP) assay (AID 1508630); conditions: SH-SY5Y GLuc-SERCaMP (Gaussia luciferase released on ER calcium loss) secretion, thapsigargin, luminescence; series mostly up to 38.4 µM
# In short: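 The SH-SY5Y reporter protocol was run at 3 concentrations up to 38.3 uM (primary) or 11 concentrations (follow-up): 16 h compound, 100 nM thapsigargin for 4 h, then extracellular luciferase luminescence.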
# [7] = Primary qHTS for inhibitors of La Crosse Virus (LACV) - induced cell death in SH-SY5Y cells (AID 1508616); conditions: SH-SY5Y LACV cytopathicity rescue, ATP luminescence, 6 d; series mostly up to 4.29 µM;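 note: top concentration of the series differs between compounds; higher means more rescue of cells from virus-induced death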
# In short: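 Cytopathicity rescue screen: compounds pinned onto SH-SY5Y cells, which are then infected with LACV (MOI 0.01) and held 6 days at 37C. Percent activity is scaled between infected DMSO control and uninfected DMSO control.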
# [8] = target: Calcium and integrin-binding protein 1 (Homo sapiens) (UniProt Q99828); experiment: Primary qHTS for Identification of Calcium Integrin Binding Protein 1 (CIB1) Competitor (AID 1508620); conditions: CIB1-GST / FITC-alphaIIb peptide fluorescence polarization; series mostly up to 114 µM;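 note: GST tagged CIB1 binding a fluorescein labelled alphaIIb integrin peptide tracer; top concentration of the series differs between compounds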
# In short: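 CIB1-GST (1 uM final) and compound incubated 15 min at room temperature before adding FITC-alphaIIb peptide tracer (100 nM final). Competition for binding read by fluorescence polarization (ex 480, em 540) after another 15 min at room temperature.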
compound,measurement,setting,value
CN[C@H]1CC[C@@H](c2ccc(Cl)c(Cl)c2)c2ccccc21,Potency,[1],inactive
same,outcome,[2],inactive
same,outcome,[3],inactive
same,outcome,[4],inactive
same,outcome,[5],inactive
same,outcome,[6],inactive
Oc1cccc(-c2c3nc(c(-c4cccc(O)c4)c4ccc([nH]4)c(-c4cccc(O)c4)c4nc(c(-c5cccc(O)c5)c5ccc2[nH]5)CC4)C=C3)c1,Potency,[1],1580 nM (active)
same,outcome,[7],inactive
NCCCC(=O)O,outcome,[3],inactive
same,outcome,[4],inactive
same,outcome,[6],inactive
O=c1[nH]cnc2c([C@@H]3N[C@H](CO)[C@@H](O)[C@H]3O)c[nH]c12,Potency,[8],inactive
CN1CC2CN(c3ccc4oc5ccccc5c(=O)c4c3)CC2C1 (stereo unspecified),Potency,[8],inactive
S=C(c1ccc(-c2ccc(Cl)c(Cl)c2)o1)N1CCCCC1,Potency,[8],inactive
C=C1C(=O)O[C@@H]2C=C(COC(C)=O)CC/C=C(\CO)CC[C@@H]12,Potency,[8],inactive
COc1cc(/C=C2\CC[C@H]3COC[C@@H](c4cc(F)c(F)c(F)c4)N3C2=O)ccc1-n1cnc(C)c1,Potency,[8],inactive
Cc1nc(Nc2cnn(C3CCNCC3)c2)nc2c1N(C)C(=O)c1cc3ccccc3cc1N2C,Potency,[8],inactive
COc1cc(CCC2=NN=C(NC(=O)c3ccc(N4C[C@@H](C)N[C@@H](C)C4)cc3)C2)cc(OC)c1,Potency,[8],inactive
NC(=O)C1=CC2C3C=CC2C(OC3=O)O1 (stereo unspecified),Potency,[8],inactive
C/C=C(\C)C(=O)O[C@@H]1[C@@H](C)[C@]2(O)[C@@H]3C=C(C)C(=O)[C@H]3CC(CO)=C[C@H]2C2C(C)(C)[C@@]21OC(=O)C(C)CC (stereo partly specified),Potency,[8],inactive
COc1cc2c(c(OC)c1CC=C(C)C)C[C@H](c1ccc(O)c(CC=C(C)C)c1O)CO2,Potency,[8],inactive
